Sm TGR inh: qHTS Assay for the Inhibitors of Schistosoma Mansoni Peroxiredoxins | Schistosoma mansoni thioredoxin glutathione reductase (TGR), Q962Y6 | purified TGR, DTNB reduction, TNB absorbance 405 nm | Potency, µM (top dose mostly 114 µM), for inactives: at the top dose activity change, negative = inhibition, actives largely listed as inhibitors | hit rate 3% among 360,000 | AID 485364, 2010; further: potency means the concentration at half of the fitted maximal effect; on the % scale 0 is the no-effect control and ±100 the full control effect; nearly all actives have a fitted effect of over 60% in size
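TGR 20 nM + NADPH 100 uM (dispensed conc.), cpd preinc 15 min RT; start with NADPH (500 uM addition) then DTNB (15 mM addition). Kinetic TNB absorbance, 405 nm filter. Four-parameter Hill fit across titration.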
Giardia FBPA inh: qHTS Assay for Inhibitors of Fructose-1,6-bisphosphate Aldolase from Giardia Lamblia. A8B2U2. Potency, µM (top dose mostly 59.6 µM), for inactives: at the highest dose activity, negative = inhibition, actives largely listed as inhibitors. hit rate 0.71% among 290,000. purified Giardia FBPA. AID 2451, 2010; further: potency means the concentration at half of the fitted maximal effect; on the % scale 0 is the no-effect control and ±100 the full control effect; nearly all actives have a fitted effect of over 55% in size
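Giardia FBPA (40 nM reagent) was preincubated 10 min at RT with compound (up to 57.5 uM final), then substrate plus GAPDH/TPI/NAD/arsenate coupling system with diaphorase/resazurin was added; resorufin fluorescence (525/598 nm) was read after 20 min.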
LmPK inh: qHTS Assay for Inhibitors of Leishmania Mexicana Pyruvate Kinase (LmPK). hit rate 0.37% among 290,000. Potency, µM (titrated, usually from 57.5 µM), without a hit: top-dose activity change, negative = inhibition, actives largely listed as inhibitors. purified LmPK, Kinase-Glo ATP luminescence, 1 h; further: potency means the concentration at half of the fitted maximal effect; on the % scale 0 is the no-effect control and ±100 the full control effect
Target sequence (Q27686 whole entry, looked up): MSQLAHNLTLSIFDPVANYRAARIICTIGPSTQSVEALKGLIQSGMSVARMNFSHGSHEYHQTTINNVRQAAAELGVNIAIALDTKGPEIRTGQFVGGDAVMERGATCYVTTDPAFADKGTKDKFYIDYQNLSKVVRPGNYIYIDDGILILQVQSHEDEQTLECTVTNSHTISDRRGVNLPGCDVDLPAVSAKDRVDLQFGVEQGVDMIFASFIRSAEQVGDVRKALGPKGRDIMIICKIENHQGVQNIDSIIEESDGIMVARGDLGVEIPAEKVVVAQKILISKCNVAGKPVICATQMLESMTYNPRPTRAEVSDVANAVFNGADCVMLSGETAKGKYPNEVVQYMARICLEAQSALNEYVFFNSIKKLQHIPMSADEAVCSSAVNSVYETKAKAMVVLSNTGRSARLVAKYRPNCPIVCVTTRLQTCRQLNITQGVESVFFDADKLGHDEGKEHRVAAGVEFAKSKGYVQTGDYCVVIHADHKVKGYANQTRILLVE
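0.1 nM LmPK, 0.5 mM PEP, 0.1 mM ADP; 50 mM imidazole pH 7.2, 7 mM MgCl2, 50 mM KCl; 1 h RT. Kinase-Glo luminescence readout, normalized to no-enzyme (full inhibition) and uninhibited wells.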
TbPYK inhibitor: qHTS of Trypanosoma Brucei Inhibitors | hit rate 0.12% among 410,000 | Potency, µM (doses to about 76.8 µM), for inactives: at the top dose activity, negative = inhibition, actives largely listed as inhibitors | TbPYK enzyme, Kinase-Glo Plus ATP luminescence, 45 min | pyruvate kinase (Trypanosoma brucei), Q57TT1 | AID 624173, 2012; further: potency means the concentration at half of the fitted maximal effect; on the % scale 0 is the no-effect control and ±100 the full control effect; nearly all actives have a fitted effect of over 50% in size
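Glycolytic pyruvate kinase of T. brucei was incubated with substrate, test compound and 130 uM ADP for 45 minutes at room temperature. Luminescent Kinase-Glo Plus signal was measured after 10 minutes.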
CHX counter: Cycloheximide Counterscreen for Small Molecule Inhibitors of Shiga Toxin; cell reporter, cycloheximide protein synthesis inhibition counterscreen; max response, %; hit rate 12% among 300,000; AID 2314, 2010; in the data active means max response mostly above about 13%, no sharp cut-off; inactive means mostly below about 14%; further: read at 38.3 µM for the half of the compounds with a filed dose; 0% is about no effect
Shiga toxin inh: A qHTS for Small Molecule Inhibitors of Shiga Toxin | AID 2315, 2010 | inhibition, % at 38.7 µM | Vero cells, Shiga toxin protein synthesis inhibition reporter | hit rate 9.2% among 290,000; in the data active means inhibition mostly above about 28%, no sharp cut-off; inactive means mostly below about 43%; further: 0% is about no effect
* hit, by the source's call; u = inconclusive; x = no result shown; + = active, no number; ! = not confirmed by another sample; [ ] = another dose, or the depositor's remark. The sample as a whole holds a higher share of hits than the screen did. Unless noted, the call rests on the fitted dose curve; in most records, active means well fitted curve in the direction sought with a large enough effect; inconclusive means small, poorly fitted or top-dose-only effect, or another doubt; inactive means no such curve, though single readings can be large; an effect the other way counts as inactive or inconclusive.

SMILES	Sm TGR inh	Giardia FBPA inh	LmPK inh	TbPYK inhibitor	CHX counter	Shiga toxin inh
O=C(CCS(=O)(=O)c1cccs1)N1CCCC1	-12.7%	-0.3%	-2.9%	-1.0%	17.8*	63.0*
CCn1cc(CN2CCC(C(=O)Nc3ccc(Oc4ccccc4F)cc3)CC2)cn1	x	x	x	3.5%	x	x
CCN1CCc2c(sc(NC(=O)c3ccc(S(=O)(=O)N4CCCC(C)C4)cc3)c2C(=O)OC)C1 (configuration not stated)	3.8%	x	x	0.8%	x	x
O=C(O)c1ccc(/C=C/c2nc3ccccc3c(=O)[nH]2)cc1	-1.5%	-4.7%	-4.7%	-11.2%	3.8	-2.1
C=CCn1c(O)c(C(C)=Nc2cccc(C(=O)O)c2)c(=O)[nH]c1=O	-23.1%	-12.5%	4.5%	-16.2%	29.4*	61.9*
C(=NNc1nnn(Cc2ccccc2)n1)c1ccccc1	x	x	x	-8.1%	x	x
CCOc1ccccc1NC(=O)Nc1ccc(Cl)cc1	-6.5%	-11.8%	-4.7%	0.4%	75.6*	41.3*
C#CCSc1nncn1C(=O)/C=C/c1ccccc1	70.8µM*	u	-0.1%	-2.3%	9.0	13.2
O=C(CSc1nnc2ccccn12)Nc1nsc(-c2ccccc2)n1	7.2%	5.9%	-2.6%	-2.8%	18.5*	20.9
CC(C)n1c(SCC(=O)NC2CCCCC2)nnc1-c1ccco1	-34.7%	5.3%	-4.6%	5.3%	-3.5	17.0
CCN1C(=O)/C(=C\c2ccc(-c3ccc([N+](=O)[O-])cc3OC)o2)SC1=Nc1cccc(C(=O)O)c1	35.5µM*	-19.0%	-9.4%	-3.8%	-4.6	4.0
CC1(C)CC(=O)c2cc(C(=O)NCc3ccco3)c(=O)n(-c3ccc(Cl)cc3)c2C1	31.6µM*	0.4%	-2.5%	0.8%	4.2	-22.0
COc1ccc(CC(=O)OCC(=O)NCc2ccco2)cc1OC	39.8µM*	x	x	-9.0%	x	x
Cc1[nH]n(-c2ccccc2)c(=O)c1/C=N/NC(=O)c1ccccc1F	-1.7%	u	-3.5%	-13.2%	24.7*	64.1*
Oc1cncc(Cc2ccccc2)c1	31.6µM*	0.7%	-3.0%	-0.2%	-2.3	-14.2
CCOc1ccc(S(=O)(=O)NCCc2csc3nc(-c4cccc(C)c4)nn23)cc1	8.9%	x	x	-3.4%	x	x
COc1ccccc1NC(=O)Cc1c(F)cccc1Cl	2.4%	-10.3%	4.9%	-1.8%	-7.3	-10.6
O=C(CCCOc1ccc(Cl)cc1Cl)NCCc1ccccn1	-2.7%	x	-6.5%	-0.7%	30.5*	38.9*
CCOc1ccc(OCc2ccc(C(=O)O)o2)cc1	-21.9%	2.6%	2.4%	3.4%	32.9*	60.4*
COc1ccc2nc(N(Cc3ccccc3)C(=O)CCNC(C)=O)sc2c1	-16.7%	x	-14.2%	0.0%	21.5	43.9*
Cc1ccc(CN2CCNC(=O)C2CC(=O)NC2CCCCCC2)o1 (configuration not stated)	u	2.3%	9.6%	-4.7%	-2.5	-33.8
O=S(=O)(NCc1cc(-c2ccccc2Cl)no1)c1ccccc1	12.8%	-4.8%	0.4%	2.0%	-2.1	-4.1
CCOC(=O)CNc1ccc(OC(F)(F)F)cc1	3.0%	2.8%	4.6%	0.7%	1.7	1.5
CC1OC(COCc2ccccc2)Cc2[nH][nH]c(=O)c21 (configuration not stated)	x	x	x	-0.2%	x	x
c1ccc2c(c1)oc1c(NCC3CCCO3)ncnc12 (configuration not stated)	4.7%	-14.8%	-7.3%	-12.2%	33.9*	53.8*
SMILES	Sm TGR inh	Giardia FBPA inh	LmPK inh	TbPYK inhibitor	CHX counter	Shiga toxin inh
O=C(c1ccco1)N1CCCC(c2nc(-c3ccc(S(=O)(=O)NCc4ccccc4)cc3)no2)C1 (configuration not stated)	2.0%	6.0%	8.3%	5.6%	9.9	+
Cc1ccccc1NC(=O)c1sc2nc(N3CCOCC3)c3c(c2c1N)CCCC3	-14.8%	x	1.7%	u	18.8*	22.4
COc1ccc(-c2csc(N3CCC(c4ccccc4)C3)n2)cc1 (configuration not stated)	2.3%	-3.6%	7.8%	-6.2%	11.3	12.8
O=C(COC(=O)Cc1ccccc1F)Nc1ccc2c(c1)OCO2	-10.3%	-4.5%	1.0%	-7.4%	5.9	-4.6
CCn1cnc2cc(NCc3nc4ccccc4n3Cc3ccccc3)ccc21	-31.7%	-21.9%	-10.6%	-8.1%	32.6*	50.4*
CC(=O)Nc1cccc(-c2ccnc3c2CC(C(=O)NCCc2ccccc2)O3)c1 (configuration not stated)	x	x	x	-8.4%	x	x
O=C(NCCc1c[nH]c2ccccc12)c1ccc([N+](=O)[O-])cc1	-13.3%	-2.3%	0.0%	-4.6%	38.0*	79.8*
COc1cccc(/C=C/C(=O)Nc2ccc(C(=O)Nc3cccc(S(N)(=O)=O)c3)cc2)c1OC	1.2%	0.4%	2.8%	-0.1%	5.3	-3.4
Nc1nc(SCC(=O)c2cc(F)ccc2F)n[nH]1	1.1%	-9.3%	2.2%	-2.0%	3.0	-1.1
COc1cc2ccccc2cc1C(=O)NCC(c1cccs1)N(C)C (configuration not stated)	6.4%	-0.5%	-3.0%	1.8%	36.8*	87.3*
COc1ccc(C2NC(Cc3ccccc3)(C(=O)O)C3C(=O)N(c4ccccc4OC)C(=O)C23)cc1 (configuration not stated)	22.4µM*	4.3%	-5.2%	2.4%	7.9	2.8
CC1(C(=O)Nc2cccc(NS(C)(=O)=O)c2)CCN1CCc1ccccc1 (configuration not stated)	x	x	x	1.0%	x	x
COCC(=O)N1CCc2ccc(NC(=O)c3ccc(C(F)(F)F)cc3)cc2C1	x	x	x	-1.0%	x	x
CCCCC1(CC)SCC(=O)NC1=O (configuration not stated)	x	x	x	5.7%	x	x
Cc1cc(C)n(-c2ccc(C(=O)Oc3ccc4c(c3)OCO4)cc2)n1	-1.8%	-10.8%	1.1%	-9.2%	17.6*	32.5*
CC(=O)c1cnc(SCc2ccc(Cl)cc2)nc1C	x	-0.3%	-2.3%	4.9%	10.9	29.9
COc1ccc(-n2c(=S)[nH]c3ccc(C)cc3c2=O)cc1	x	x	x	1.3%	x	x
CC(C)c1onc(C(=O)Nc2cccc(O)c2)c1[N+](=O)[O-]	u	1.7%	9.6%	4.4%	31.4*	145.4*
Cc1cc(C(=O)CSc2n[nH]c(N)n2)c(C)n1C1CC1	-31.9%	-5.2%	-4.7%	-8.4%	-4.0	12.2
